Measurements reported in the supplement of paper PMC7411054.
Where a name gives a salt, the structure may show the parent alone.

Each compound was assayed on HepG2-ACTB-RAB5A (assay: lowest phenotypically active concentration; higher = less potent). Conditions: treatment time: 24 h.
Outline: (§1)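 Each of fifteen gene-edited A549, HepG2 and WPMY1 reporter lines, marked with BFP for segmentation and GFP and RFP/FusionRed, was treated in four wells at 0.3, 1, 3 or 9 µM for 24 h prior to live imaging. Normalisation of per-well live-cell features used solvent control wells. Deviation needed ≥3 of 4 wells beyond the 95th percentile of control Euclidean distances, and reproducibility needed a median replicate Pearson correlation above the 95th percentile of non-replicates. Both were required for phenotypic activity.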
`Cc1cc(Nc2ccc(NC(=O)c3ccc(Nc4ccnc5ccccc45)cc3)cc2)nc(N)n1` was tested, and the “lowest phenotypically active concentration” value was 9 µM. In the case of `Cc1ccc(NC2=CC(=O)c3sc(C)nc3C2=O)cc1` [Ryuvidine], the “lowest phenotypically active concentration” value is reported as 3 µM. With `C[C@]1(O)C[C@@H](c2nc(-c3ccc4ccc(-c5ccccc5)nc4c3)c3c(N)nccn32)C1` [linsitinib] the “lowest phenotypically active concentration” value was 9 µM. `O=C(O)C[C@H](O)C[C@H](O)/C=C/c1c(C2CC2)nc2ccccc2c1-c1ccc(F)cc1` [Pitavastatin calcium] was tested, and the “lowest phenotypically active concentration” value was 1 µM. For `CN1[C@@H]2CC[C@H]1C[C@@H](OC(c1ccccc1)c1ccccc1)C2` [benztropine], the “lowest phenotypically active concentration” value was 9 µM. `NS(=O)(=O)c1nn2cc(-c3ccccc3)nc2s1` was tested, and the “lowest phenotypically active concentration” value was 9 µM.

Each compound was assayed on HepG2-CANX-COX4 in the same assay as above. Conditions: treatment time: 24 h.
Outline: as §1
With `CC(C)COCC(CN(Cc1ccccc1)c1ccccc1)N1CCCC1` (stereo not drawn) [bepridil] the “lowest phenotypically active concentration” value was 9 µM. With `COc1cc(OC)c2cc(-c3ccncc3)cnc2c1` [DMPQ dihydrochloride] the “lowest phenotypically active concentration” value was 9 µM. In the case of `O=C(NOCC1CC1)c1ccc(F)c(F)c1Nc1ccc(I)cc1Cl`, the “lowest phenotypically active concentration” value is reported as 1 µM. With `O=C(O)Cc1cccc(OCCCN(Cc2cccc(C(F)(F)F)c2Cl)CC(c2ccccc2)c2ccccc2)c1` [GW 3965 hydrochloride] the “lowest phenotypically active concentration” value was 9 µM. With `N#C/C(=C(/N)Sc1ccc(N)cc1)c1ccccc1C(F)(F)F` the “lowest phenotypically active concentration” value was 3 µM. With `CCCS(=O)(=O)Nc1ccc(F)c(C(=O)c2c[nH]c3ncc(Cl)cc23)c1F` the “lowest phenotypically active concentration” value was 1 µM. In the case of `C[C@H]1Oc2cc(cnc2N)-c2c(nn(C)c2C#N)CN(C)C(=O)c2ccc(F)cc21`, the “lowest phenotypically active concentration” value is reported as 3 µM. `COc1ccccc1OCCNCC(O)COc1cccc2[nH]c3ccccc3c12` (stereo not drawn) [Carvedilol] was tested, and the “lowest phenotypically active concentration” value was 9 µM. For `O=S(=O)(c1cccc2cnccc12)N1CCCNCC1` [fasudil], the “lowest phenotypically active concentration” value was 3 µM. In the case of `Clc1ccccc1C(c1ccccc1)(c1ccccc1)n1ccnc1` [Clotrimazole], the “lowest phenotypically active concentration” value is reported as 9 µM. `CSc1ccc2c(c1)N(CCC1CCCCN1C)c1ccccc1S2` (stereo not drawn) [thioridazine] was tested, and the “lowest phenotypically active concentration” value was 9 µM. For `COc1cc(N2CCC(N)CC2)ccc1Nc1ncc(Cl)c(-c2c[nH]c3ccccc23)n1`, the “lowest phenotypically active concentration” value was 1 µM. `Cc1noc(C)c1-c1ccc2c(c1)nc(CCc1ccc(OCCCN(C)C)cc1)n2CCN1CCOCC1` was tested, and the “lowest phenotypically active concentration” value was 9 µM. In the case of `C[C@]1(O)C[C@@H](c2nc(-c3ccc4ccc(-c5ccccc5)nc4c3)c3c(N)nccn32)C1` [linsitinib], the “lowest phenotypically active concentration” value is reported as 9 µM. For `O=C(O)C[C@H](O)C[C@H](O)/C=C/c1c(C2CC2)nc2ccccc2c1-c1ccc(F)cc1` [Pitavastatin calcium], the “lowest phenotypically active concentration” value was 1 µM. With `CN1[C@@H]2CC[C@H]1C[C@@H](OC(c1ccccc1)c1ccccc1)C2` [benztropine] the “lowest phenotypically active concentration” value was 9 µM. In the case of `NS(=O)(=O)c1nn2cc(-c3ccccc3)nc2s1`, the “lowest phenotypically active concentration” value is reported as 9 µM.
